Our source for the ΔTm values is ChEMBL document CHEMBL4649986, “Chemical probes and inhibitors of bromodomains outside the BET family” (Medchemcomm, 2016).

Broadly, the ΔTm is the shift of the melting midpoint relative to a reference.

The target of experiment [1] is Bromodomain-containing protein 4 (Homo sapiens) (UniProt O60885). Conditions: Compound concentration 10.0 uM, Protein concentration 2.0 uM.
The target of experiment [2] is T1, Transcription intermediary factor 1-alpha (Homo sapiens) (UniProt O15164).
T1 sequence (whole entry): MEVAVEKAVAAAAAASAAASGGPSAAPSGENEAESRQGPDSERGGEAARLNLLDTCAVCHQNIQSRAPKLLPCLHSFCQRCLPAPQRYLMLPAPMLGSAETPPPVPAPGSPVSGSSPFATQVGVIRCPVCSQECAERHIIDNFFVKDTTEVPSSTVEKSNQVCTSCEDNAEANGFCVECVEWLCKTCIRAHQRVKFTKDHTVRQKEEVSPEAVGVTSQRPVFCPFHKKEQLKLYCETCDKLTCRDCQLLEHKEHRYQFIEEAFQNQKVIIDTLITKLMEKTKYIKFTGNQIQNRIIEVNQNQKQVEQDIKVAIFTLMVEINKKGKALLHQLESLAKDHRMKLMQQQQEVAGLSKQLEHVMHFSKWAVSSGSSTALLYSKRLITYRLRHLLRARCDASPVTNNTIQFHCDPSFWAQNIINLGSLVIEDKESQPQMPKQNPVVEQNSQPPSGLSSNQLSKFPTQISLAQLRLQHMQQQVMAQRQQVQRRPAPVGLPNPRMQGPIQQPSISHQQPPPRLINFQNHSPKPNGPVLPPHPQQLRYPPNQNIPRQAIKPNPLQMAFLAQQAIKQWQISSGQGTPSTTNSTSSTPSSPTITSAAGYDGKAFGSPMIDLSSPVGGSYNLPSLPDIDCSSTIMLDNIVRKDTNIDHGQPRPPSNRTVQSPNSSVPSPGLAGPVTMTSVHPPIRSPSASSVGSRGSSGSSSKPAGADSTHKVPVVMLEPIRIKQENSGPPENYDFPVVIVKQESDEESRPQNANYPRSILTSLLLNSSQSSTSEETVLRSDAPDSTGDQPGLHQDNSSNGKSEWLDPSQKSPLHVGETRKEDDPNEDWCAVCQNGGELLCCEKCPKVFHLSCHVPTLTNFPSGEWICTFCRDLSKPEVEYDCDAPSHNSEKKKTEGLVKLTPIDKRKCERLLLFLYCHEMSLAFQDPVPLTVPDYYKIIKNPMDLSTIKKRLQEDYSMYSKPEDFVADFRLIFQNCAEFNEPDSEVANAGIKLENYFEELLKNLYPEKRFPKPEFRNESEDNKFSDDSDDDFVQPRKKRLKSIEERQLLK
To be noted: Compound concentration 10.0 uM, Protein concentration 2.0 uM.

With `CCCS(=O)(=O)c1nc(NC2CC2)cc(-c2ccc3c(ccn3C3CC(C)(C)NC(C)(C)C3)c2)n1`, the ΔTm in experiment [1] worked out at 0.53 °C; in experiment [2], 0.33 °C.
